About 20,000 (21%) of roughly 96,000 compounds were called active.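 Rule for the calls: active = CYP2C19 inhibition above a set limit at 5 µM in the primary screen (cut at about 50% in these data); inactive = the rest.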 Only a sample is shown.
What follows are molecules tested against Cytochrome P450 2C19 (Homo sapiens) (UniProt P33261) (assay: blockers of cytochrome P450 2C19 activity – biochemical, luminescence, ADME assay, primary screen (AID 778;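 note: plate controls were negative control wells for no effect and 2.5 mM tranylcypromine positive control for full effect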)). Details: CYP2C19 Supersomes, luciferin-H EGE luminescence, 30 min; at 5 µM; hits give high values.
Sequence of Cytochrome P450 2C19 (Homo sapiens) (P33261 whole entry, looked up): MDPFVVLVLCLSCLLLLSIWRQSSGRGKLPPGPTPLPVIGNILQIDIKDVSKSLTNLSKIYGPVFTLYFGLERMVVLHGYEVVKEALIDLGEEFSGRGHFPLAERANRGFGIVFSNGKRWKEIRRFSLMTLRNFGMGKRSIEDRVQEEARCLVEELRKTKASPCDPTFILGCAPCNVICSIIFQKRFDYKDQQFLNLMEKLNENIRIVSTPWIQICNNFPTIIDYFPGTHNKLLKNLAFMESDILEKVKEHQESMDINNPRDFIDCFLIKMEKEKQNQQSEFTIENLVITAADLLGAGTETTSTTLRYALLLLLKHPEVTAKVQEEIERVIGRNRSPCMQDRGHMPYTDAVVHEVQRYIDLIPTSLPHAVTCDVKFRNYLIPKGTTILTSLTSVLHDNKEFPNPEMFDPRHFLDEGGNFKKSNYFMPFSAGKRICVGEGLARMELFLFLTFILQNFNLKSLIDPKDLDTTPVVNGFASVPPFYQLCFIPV

inhibition, active:
COc1ccccc1NC(=O)[C@H](COCc1ccccc1)NC(=O)OC(C)(C)C 54.6%
CC1(C)Cc2cccc(OCC(=O)Nc3nccs3)c2O1 60.6%
COc1ccc(S(=O)(=O)N2CCCC2)c(C)c1C 72.2%
CC(C)NC(=O)CSc1nnc(COc2ccccc2Cl)o1 60.8%
Clc1ccc(COn2c(-c3ccc(Cl)cc3Cl)nc3ncccc32)cc1 96.6%
Brc1ccc(OCCn2ccnc2)cc1 91.7%
COc1ccccc1-n1nnnc1S(=O)(=O)Cc1ccc(Cl)cc1 58.4%
CCn1c(=O)c(=O)n(CC)c2cc(S(=O)(=O)N3CCc4ccccc43)ccc21 91.3%
COc1ccc(-c2noc(CSc3ccc(C)cc3)n2)cc1 78.6%
CN1OC(COC(=O)c2ccc(Cl)cc2)CC1c1ccccc1 (stereo not drawn) 74.5%
Cc1ccc2nc(/C(C#N)=C\c3ccc(OC(=O)c4cccs4)cc3)[nH]c2c1 50.9%
COC(=O)COc1ccc(S(=O)(=O)Nc2ccc(NC(C)=O)cc2)cc1 69.1%
c1ccc(COc2ccccc2CNCc2cccnc2)cc1 59.4%
CCS(=O)(=O)N1CCN(C(=O)c2cccs2)CC1 56.5%
Cc1ccccc1N1C(=O)C2ON(c3ccccc3)C(c3ccncc3)C2C1=O (stereo not drawn) 94.6%
COc1ccc(C(c2nnnn2Cc2cccs2)N2CCN(c3ccccc3)CC2)cc1OC (stereo not drawn) 69.8%

inhibition, inactive:
Cc1nc(NC(CC(C)C)C(=O)O)c2nc(C)oc2n1 (stereo not drawn) -8.5%
O=C(CCC(=O)N1CCN(S(=O)(=O)c2ccccc2)CC1)NC1CCCc2ccccc21 (stereo not drawn) 17.7%
Cc1ccc2cc3cc(C(=O)N4CCCCCC4)oc3nc2c1 19.1%
Cc1cccc(NC(=O)c2ccccc2NC(=O)C(C)(C)C)n1 30.7%
COc1cccc(C2/C(=C(/O)c3ccc(F)cc3)C(=O)C(=O)N2CCN(C)C)c1 (stereo not drawn) 5.9%
CC(C)NC(=O)CSc1ccccc1C(=O)NCc1ccc2c(c1)OCO2 33.8%
COc1ccc(OCCCC(=O)Oc2ccc(OC)cc2)cc1 6.3%
CCC(c1nnnn1Cc1ccccc1)N(Cc1cc2cc(OC)ccc2[nH]c1=O)CC1CCCO1 (stereo not drawn) 44.9%
Cc1c(C(=O)NCc2ccccc2)cnn1-c1ccccc1 11.5%
O=C(CSC1=Nc2ccccc2C2=NC(CC(=O)NCc3ccco3)C(=O)N12)NCc1ccco1 (stereo not drawn) 10.6%
CCOC(=O)N1CCN(C(=O)c2ccc3c(c2)N(Cc2ccc(C)cc2)CCS3)CC1 30%
O=C(c1ccc2c(c1)OCCO2)C1CCN(S(=O)(=O)c2cccc(F)c2)CC1 35.4%
CC(C)(CNC(=O)c1cc(=O)[nH]c2ccccc12)N1CCOCC1 4.2%
CCOC(=O)CNC(=O)c1nn(-c2cccc(OC)c2)c(=O)c2ccccc12 5.3%
O=C(c1cccnc1NCc1ccccc1)N1CCOCC1 5.8%
Cc1cc(C(=O)OCC(=O)c2c(N)n(C)c(=O)n(C)c2=O)c(C)o1 7.9%
Cc1ccc(C2=NN(C)c3nc4ccccc4n3C2)cc1 12.8%
CC(C)c1nc2ccc(C(=O)O)cc2[nH]1 12.1%
CS(=O)(=O)c1ccc2c(c1)SC1=NC(=O)/C(=C/c3ccco3)C(=N)N12 8.6%
O=C(CN1C(=O)COc2ccccc21)Nc1ccc(F)cc1 33.4%
CCCCC(=O)Nc1cc(C)c2c(=O)oc3ccccc3c2n1 16.3%
Cc1ccccc1CSc1nnc(-c2ccccn2)n1N 43.6%
O=C(Nc1ccccc1)OCc1cn(-c2ccc(Cl)cc2)nn1 -1.4%
CNC(=O)c1c(NC(NC(=O)c2ccco2)C(=O)c2ccc(Cl)cc2)sc2c1CCCC2 (stereo not drawn) 21.4%
O=C(C1=C(O)C(=O)N(c2ncccn2)C1c1cccs1)c1ccco1 (stereo not drawn) 1.3%
Cc1cc(C)c2nc(N3CCCC3)c(C#N)cc2c1 -2.3%
Cc1ccc(C(c2nnnn2CS(=O)(=O)c2ccc(C)cc2)N2CCC(C(N)=O)CC2)cc1 (stereo not drawn) 0.4%
COc1cc(OC)cc(C(=O)NC2CCN(C(=O)N3c4ccccc4Sc4ccccc43)CC2)c1 5.8%
Cc1cccc(NC(=O)c2sc3nc4c(c(-c5ccco5)c3c2N)CCC4)c1 13.8%
COC(=O)Cc1csc(Nc2c(C)n(C)n(-c3ccccc3)c2=O)n1 -4.9%
O=C(NCCSc1ccccc1)c1ccco1 21.8%
O=C(Nc1c2c(nn1-c1ccc(F)cc1)CS(=O)C2)C12CC3CC(CC(C3)C1)C2 (stereo not drawn) 9.1%
COc1ccc(-c2cc(C(F)(F)F)n3nc(C(=O)N4CCOCC4)c(Cl)c3n2)cc1 -7.1%
CCCCCCOC(=O)NCC(O)c1ccccc1 (stereo not drawn) 23.3%
COCCN(CC(=O)Nc1ccccc1C)S(=O)(=O)c1ccc(S(=O)(=O)N2CCCC2)cc1 5.4%
CC(=O)NC1=NC(=O)CS1 6%
CCOC(=O)N1CCC(NC(=O)Cn2cc3c(n2)CCCCC3)CC1 1.5%
CC(=O)OC(C(=O)NCCc1ccccc1)c1cccnc1 (stereo not drawn) 0%
Nc1cc(OC(=O)c2ccccc2Br)nn1S(=O)(=O)c1ccccc1 12.4%
O=c1cc(CN2CCN(c3cccc(Cl)c3)CC2)c2cc3c(cc2o1)CCCC3 12.6%
CCSc1nc(C)nc2c1oc1ccccc12 15.2%
C#CCN1CC(C)/C(=N/O)CC1C (stereo not drawn) -17%
COC(=O)c1sccc1NC(=O)c1cc(OC)c(OC)c(OC)c1 5.1%
Cn1c(=O)c2c(n(Cc3ccccc3)c1=O)NC(=O)C2CC(=O)N1CCc2ccccc2C1 (stereo not drawn) -9.3%
O=C(Nc1ccc(Cl)cn1)Nc1cccs1 31.4%
O=C(c1cc(-c2ccccc2O)on1)N1CCCC1 17.3%
CC(C)C(NC(=O)OCc1ccccc1)C(=O)OCC(=O)N1C(C)CCCC1C (stereo not drawn) 40.3%
Cc1ccccc1OC/C(O)=C(\C#N)c1nc2ccccc2[nH]1 38.3%
COc1ccc(N(Cc2cc3cc(OC)ccc3[nH]c2=O)S(C)(=O)=O)cc1 18.7%
COc1ccc(C(CC(=O)O)NC(=O)Cc2ccccc2)cc1 (stereo not drawn) -9.7%
COC(=O)c1c(-c2ccc(C)cc2)csc1N 24.4%
CC(=O)N1CCc2cc(S(=O)(=O)Nc3ccccc3N3CCN(C)CC3)ccc21 -2.4%
